Out of some 4,800 compounds screened, about 410 (8.5%) showed an effect of 50% or more. The list comes from a sample in which strong results are over-represented; it also holds similar structures and randomly drawn compounds.
tested on: Plasmodium falciparum; assay: Confirmatory screen in NF54 pLDH assay, in single point, at 2uM, 72h; type: functional, Erythrocyte; details: timepoint 72 hour

| Compound | % Inhibition [%] |
| --- | --- |
| N#Cc1cccc(-c2n[nH]c3c2CN(c2ccc(-c4ccccc4)nn2)CC3)c1 | 100 |
| Cn1c(=O)c2sc(N3CCCC3)nc2n(CC(=O)NC2CCCC2)c1=O | 4 |
| O=C(Nc1nnc(C2CC2)s1)[C@@H]1Cc2ccccc2O1 | 5 |
| CC(C)C(CNCc1nnn(C)n1)C(C)C | 11 |
| O=C(C[C@H](NCCO)C(=O)O)c1ccc2c(c1)CCCC2 | 2 |
| c1ccc(-c2nc(C[n+]3ccc4c(c3)CCCC4)cs2)cc1 | 56 |
| COCc1cc(F)ccc1NC(=O)NC1CCN(c2cc(C)nc(C)n2)CC1 | 5 |
| CC1CC(Nc2ncnc3cc(Br)ccc23)CCN1C (centres undefined) | 95 |
| c1ccc(C2=NN(c3ccc(-c4cc(-c5ccccc5)[n+](-c5ccccc5)c(-c5ccccc5)c4)cc3)[C@H](c3ccccc3)C2)cc1 | 97 |
| NC(=O)c1ccc(C(F)(F)F)n(C[C@H](O)c2cc(Cl)ccc2Cl)c1=O | 60 |
| Cc1ccc(N2C[C@@H](c3nnc(NC(=O)Cc4ccc(Cl)cc4)o3)CC2=O)cc1 | -18 |
| Cc1cccc(C)c1NC(=O)c1cc(-c2cccc3ccccc23)[nH]n1 | 11 |
| CCOc1cc(CNC2CCN(C(C)=O)CC2)ccc1OCc1c(F)cccc1Cl | 13 |
| CCNC(=O)c1ccc(-c2nc(CS(=O)(=O)c3ccccc3)c(C)o2)cc1 | -10 |
| O=C(N[C@@H](N1CCCC1)C(Cl)(Cl)Cl)c1ccc(Cl)cc1 | -13 |
| CCCCCn1c(NCc2cc(Cl)ccc2O)nc2ccccc21 | 21 |
| COc1ccc([C@H](C(=O)Nc2ccc(N(C)C)cc2)N(Cc2ccccc2)C(=O)Cc2ccccc2)cc1OC | -14 |
| CCN1CCN(c2cccc(NC(=O)c3cc(F)cc4c(=O)c5cc(F)ccc5[nH]c34)c2)CC1 | 96 |
| O=S(=O)(c1ccccc1)N1CCN(S(=O)(=O)c2ccc(Cl)cc2)C1 | 11 |
| CC1CCC(N2CC(C(=O)N(C3CC3)C(C)C(C)C)CC2=O)CC1 (centres undefined) | 1 |
| O=C(Nc1nncs1)NC(C1CC1)C1CC1 | 5 |
| CN(C)c1ccc2c(c1)CN(C(=O)c1ccccc1S(C)(=O)=O)CC2 | -5 |
| Cc1n[nH]cc1Nc1ccnc(C(C)(C)C)n1 | 7 |
| CC(=O)N[C@@H]1CN(Cc2nccn2Cc2ccccc2)C[C@H]1c1nccn1C | 12 |
| Cc1cccn2cc(CN(C)[C@H](c3ccccn3)C3CC3)nc12 | 4 |

| Compound | % Inhibition [%] |
| --- | --- |
| O=C1C2CC2C(=O)N1Cc1ccccc1 (centres undefined) | 10 |
| CCN1CCN(C2CCN(c3ncc(F)c(OC)n3)CC2)CC1 | 50 |
| CCN(C[C@H]1CCCO1)C(=O)c1cnc(Cc2ccccc2)s1 | -15 |
| C[C@H](NC(=O)c1cc(-c2ccc(F)cc2)ns1)c1ccccn1 | 9 |
| Cc1cnc(CC[C@H]2CCCN2C(=O)CCn2ccnc2)n1C | 7 |
| COc1ccc(C(=O)n2[nH]c(=O)c(CCO)c2C)cc1 | 5 |
| COc1ccc2ccccc2c1C(=O)Nc1ccc(N2CCN(C)CC2)c(Cl)c1 | 4 |
| CN(C)c1cc(C(=O)N2CCOC3CCCCC32)ccn1 (centres undefined) | 3 |
| N#Cc1c(NC(=O)CN2CCC[C@@H]2CO)sc2c1CCCCC2 | 0 |
| Cc1ccc2c(c1)N(C(=O)c1c[nH]c(C)cc1=O)CCC2 | -3 |
| CN(C)CCNCc1ccc(Cl)c(Cl)c1 | -14 |
| O=S(=O)(c1cccnc1)N(CC1CCCCC1)c1cnccn1 | 10 |
| CC(=O)c1cccc(NC(=O)[C@@]23CCC(=O)N2c2ccccc2C(=O)N3C)c1 | 88 |
| CN1CCC[C@H](c2nnc3sc(-c4ccc(OCc5ccccc5)cc4)nn23)C1 | 8 |
| CNc1nc(C)cc(C(=O)Nc2ccc(Cl)cc2NC(C)=O)n1 | 5 |
| CC1CCC(N(C)C(=O)c2cc(S(=O)(=O)N3CCCCC3)ccc2N2CCCC2)CC1 (centres undefined) | -10 |
| N#Cc1c(-c2ccccc2)cc(-c2ccccc2)nc1S(=O)(=O)Cc1ccccc1 | 43 |
| COc1ccccc1C(=O)NC1=NN2C(=NC(c3ccc(Cl)cc3)=C[C@H]2c2ccc(Cl)cc2)N1 | 92 |
| COc1ccc(C2=NC3(CCN(Cc4ccccc4)CC3)N[C@H](c3cc(Cl)ccc3O)C2)cc1 | 9 |
| CNc1nc(Nc2ccc3c(c2)OCCO3)nc2ccccc12 | 103 |
| O=C(NC(Cn1ccccc1=O)c1ccccc1)C1CCOC1 (centres undefined) | 7 |
| CC(C)C1(C)CC(=O)N(C(C(=O)O)c2ccccc2)C1=O (centres undefined) | -6 |
| Cc1noc(C)c1NC(=O)CCS(=O)(=O)c1ccc2ccccc2c1 | 4 |
| Cc1ccc(C)c(-n2cnc(=O)n2[C@H]2CCN(C3CC3)C2=O)c1 | 51 |
| Cc1ccc(S(=O)(=O)Nc2c(S(=O)(=O)c3ccc(C)cc3)c3nc4ccccc4nc3n2CCC(C)C)cc1 | 100 |

| Compound | % Inhibition [%] |
| --- | --- |
| Cn1cc(C(=O)NCC2CCN(S(=O)(=O)c3cccs3)CC2)cn1 | 2 |
| Fc1cc(Cl)cnc1N1CCC2(CCOCC2)C1 | 12 |
| COc1cccc(CNCCCN2CCOCC2)c1OCc1ccc(Cl)cc1Cl | 12 |
| COc1cc(C(=O)NC(C)(C)c2c(C)noc2C)on1 | 7 |
| O=C1CCCN1c1ccc(-c2csc(C3CC3)n2)cc1 | -12 |
| Cn1cc(CCCNc2ccc(F)cn2)cn1 | 9 |
| Cc1cc(=O)[nH]c(-n2nc(C3CC3)cc2NC(=O)C(C)(C)Oc2ccc(Cl)cc2)n1 | 82 |
| CCN1C(=O)[C@]2(NC3(CCCCC3)C(=O)N2CC)c2ccccc21 | -11 |
| COc1ccc(C(=O)c2c[nH]c(C(=O)NC[C@H]3CCCO3)c2)cc1 | 3 |
| CC(C)n1nccc1NC(=O)c1c[nH]c2ccc(F)cc2c1=O | -4 |
| Cc1cccc(-n2c(=O)[nH]c3nc(NCCN(C)C)ncc3c2=O)c1C | 8 |
| COc1ccccc1Cc1nnc2n1CCCC2 | 8 |
| CC[C@@H](Cc1ccccc1Br)C(=O)NCCC(N)=O | -6 |
| COc1ccc(-c2c(-c3cccc(OC)c3)[nH]c3c2c(=O)[nH]c(=O)n3C)cc1 | 97 |
| Fc1ccccc1N1CCN(c2c3c(nc4nc(Cc5ccc(Cl)cc5)nn24)CCCC3)CC1 | 7 |
| C[C@H](C(=O)Nc1ccc(F)cc1Cn1ccsc1=O)C1CC1 | -14 |
| O=C1Nc2ccccc2[C@@]12Nc1ccccc1CO2 | 9 |
| CC(C)(C)OC(=O)Cn1cc(CO)nn1 | 10 |
| CCn1nc(C)c(CN(C)S(=O)(=O)c2ccc(N3CCCC3=O)cc2)c1C | -1 |
| COc1cccc(-c2cc(C(=O)Nc3ccc(F)c(Cl)c3)c3c(C)nn(C)c3n2)c1 | 4 |
| O=C(NC1CCCNC1=O)NC1CCCC1c1ccc(Cl)cc1 (centres undefined) | 10 |
| Nc1n[nH]c2c(Cl)c3nnc(-c4ccccc4)n3c(Cl)c12 | 13 |
| Cc1nc2sc(C(=O)Nc3ccc4ccccc4c3)c(N)c2c(C)c1C | 9 |
| COc1nc(-c2cccc(C(=O)N3C[C@@H]4CC[C@H](C3)C(=O)N4)c2)ncc1F | 85 |
| Cc1cc(Br)cc(N[C@H](c2cccnc2)c2ncc[nH]2)c1 | 6 |

| Compound | % Inhibition [%] |
| --- | --- |
| Cc1cc2ncn(CN3CC[C@@H](NC(=O)OC(C)(C)C)C3)c2cc1C | -7 |
| Cc1ccccc1S(=O)(=O)NCc1nnc(C(=O)Nc2ccc(F)cc2F)s1 | 11 |
| CS(=O)(=O)n1cnc2cc(F)c(F)cc21 | -8 |
| CCCCN1CCN(C(=O)CN2CCN(Cc3ccc(F)cc3Cl)C2=O)CC1 | 1 |
| Cc1ccc2c(c1)c1c(n2S(=O)(=O)c2ccc(C(C)(C)C)cc2)CCCN(C)C1 | 94 |
| O=C1NS(=O)(=O)c2cc(N3CCN(Cc4ccccc4)CC3)ccc21 | 8 |
| CNC(=O)CNC(=O)c1cccc(Cl)c1 | 12 |
| COc1ccc(-c2cc(C(=O)N[C@H]3CCN(c4ccc(=O)n(C)n4)C3)c(C)n2C)cc1 | 41 |
| Cc1ccc(S(=O)(=O)CC(=O)NC(C)(C)C)cc1 | 5 |
| O=C1c2ccccc2C(=O)N1Cc1cnn(CC(F)F)c1 | 12 |
| CCNc1nc(C)cc(Nc2ccc(NS(=O)(=O)c3c(C)noc3C)cc2)n1 | 100 |
| COc1cc(-c2nc3ccccc3s2)ccc1OCc1cccc2ccccc12 | 0 |
| CN1c2ccccc2C(=O)N[C@@H]1c1ccccc1OCc1ccccc1 | -4 |
| Cc1c(C)n(CC(O)CNC(C)c2ccccc2)c2c(Cl)cccc12 (centres undefined) | 73 |
| CC(=O)N(Cc1ccccc1)c1ccc2c(c1)nc(Cn1nc(C)cc1C)n2C | 5 |
| COc1cc(=O)c(C(=O)NCCN2CCCCC2)nn1-c1ccc(F)cc1 | 0 |
| O=C1c2[nH]nc(-c3cccs3)c2[C@@H](c2cccc(O)c2)N1c1nccs1 | 5 |
| COc1cc2c(cc1Cl)-n1cccc1C1(CCNCC1)N2 | -15 |
| CN(Cc1ccn(C)n1)C(=O)c1cc(S(=O)(=O)N(C)C)c(Cl)cc1Cl | 8 |
| O=C(N[C@@H]1CC=C(c2ccc(F)cc2)CC1)c1nc2n(n1)CCCN2 | 10 |
| Cc1cccc(N2CCN(C(=O)CCC3=Nc4cc(C(F)(F)F)ccc4S(=O)(=O)N3)CC2)c1C | 12 |
| C#C[C@H](C)OC(=O)c1cccc(Nc2cnccn2)c1 | 10 |
| COc1ccc(Nc2nnc(/C=C/c3ccccc3)c(=O)n2N)cc1 | 16 |
| CCc1ccc(C(=O)N2CCCN(c3nc(C4CCOCC4)nc4c3cnn4-c3ccccc3)CC2)cc1 | -7 |

Source: ChEMBL document CHEMBL4888484, “Replenishing the malaria drug discovery pipeline: Screening and hit evaluation of the MMV Hit Generation Library 1 (HGL1) against asexual blood stage Plasmodium falciparum ,using a nano luciferase reporter read-out” (2022)
